# SW480 rerep = DNA re-replication induction in SW480 cells; SW480 DNA re-replication, Hoechst DNA content imaging, 48 h; Potency, µM (series often up to 46.1 µM), for the others: at the highest dose re-replication activation, hits mostly activators; actives 1.8% (n = 340,000); AID 624297; note: % of control where 0% means no effect; nearly all actives have a fitted effect of over 55% in size
#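 Per well, 250 cells were exposed to pinned compound for 48 hr. Nuclear DNA was visualised with Hoechst (40 min, 37 C) and total object intensity recorded by fluorescence scanning.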
# KB-V1 cytotox = kills drug-selected multidrug resistant KB-V1 cells. Potency, µM (titrated, usually from 46.1 µM), actives largely listed as cytotoxic. KB-V1 MDR cells viability, CellTiter-Glo, 72 h. AID 1347076. actives 3.4% (n = 400,000); note: % is set by controls: 0 for no effect and ±100 for the full control effect; nearly all actives have a fitted effect of over 60% in size
#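 Drug-selected KB-V1 cells, grown in DMEM lacking phenol red with 10% FBS, receive compound titrations; after three days at 37 degrees C, surviving cell ATP is quantified by CellTiter-Glo luminescence and responses normalized and curve-fitted.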
# ELG1 DNA repair = blocks ELG1-dependent DNA repair in HEK293T cells; HEK293T ELG1-luciferase reporter, luminescence, 16 h; DNA damage induced by 5-fluorouridine; Potency, µM (top dose mostly 46.1 µM), for inactives: at the highest dose activity change, negative = inhibition, hits mostly inhibitors; actives 2.3% (n = 330,000); AID 504467; note: % is set by controls: 0 for no effect and ±100 for the full control effect; nearly all actives have a fitted effect of over 55% in size
#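 Quantitative HTS, concentration-response format. 2,000 cells/well co-treated with 5-fluorouridine and compound, 16 hr in 5% CO2 at 37 °C; ONE-Glo luminescence read after 30 min.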
# KB-3-1 cytotox = kills parental KB-3-1 adenocarcinoma cells. Potency, µM (top dose mostly 46.1 µM), most hits filed as cytotoxic. actives 1.4% (n = 400,000). KB-3-1 viability, CellTiter-Glo ATP luminescence, 72 h; note: % is set by controls: 0 for no effect and ±100 for the full control effect; nearly all actives have a fitted effect of over 60% in size
#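 Viability of parental KB-3-1 cells, measured by CellTiter-Glo luminescence, followed a 72 h incubation at 37 °C with pinned compounds in phenol-red-free DMEM containing 10% FBS.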
# MCF10A rerep = induces DNA re-replication in MCF 10a normal breast cells. MCF 10A DNA re-replication, Hoechst nuclear intensity, 48 h. Potency, µM (series often up to 46.1 µM), without a hit: at the highest dose activity, positive = re-replication, usual class: activators. AID 624296. actives 2.9% (n = 350,000); note: % of control where 0% means no effect; nearly all actives have a fitted effect of over 50% in size
# * = called active by the depositor; i = inactive; u = inconclusive; x = no result shown. Most compounds without a hit are left out; they make up all but 8.1% or so of the library. Calls come from the whole dose curve; as a rule, active = well fitted curve in the direction sought with a large enough effect; inconclusive = small, poorly fitted or top-dose-only effect, or another doubt; inactive = no such curve, though single readings can be large; an effect the other way counts as inactive or inconclusive. Potency is the fitted concentration of half-maximal effect.
SMILES,SW480 rerep,KB-V1 cytotox,ELG1 DNA repair,KB-3-1 cytotox,MCF10A rerep
O=C(O)c1ccc(/C=N/NC(=O)c2cc(-c3cccs3)nc3ccccc23)cc1,-2%,u,13%,i,u
O=C(Cn1c(C(=O)N2CCN(C3CCCCC3)CC2)cc2sccc21)c1ccccc1,-4%,6.5µM*,-12%,u,1%
Cc1cc(C(=O)N/N=C/c2cc([N+](=O)[O-])ccc2O)c2ccccc2n1,16µM*,u,-29%,i,13%
COc1ccc(NC(=S)N2CCN(Cc3ccccc3)CC2)cc1,-2%,i,7%,i,6%
O=C(CCCc1ccccc1)Nc1nncs1,-13%,9.2µM*,7%,i,-4%
NNC(=O)CCCNc1ncc(C(F)(F)F)cc1Cl,6%,i,-5%,i,9%
C=C(C(=O)c1ccccc1)C(CC(=O)c1ccccc1)c1ccccc1 (stereo unspecified),18µM*,u,13µM*,u,9.2µM*
O=C(NC1CCCN(Cc2ccc(Cl)cc2)C1)c1cccc(F)c1 (stereo unspecified),6%,i,4%,i,6%
Cc1ccccc1-c1noc(N)c1C#N,5.2µM*,u,5%,i,16µM*
CCC(Sc1nnnn1-c1ccccc1)C(=O)NC(C)c1ccccc1 (stereo unspecified),-2%,5.8µM*,-5%,i,-5%
CCN(CC)S(=O)(=O)c1ccc(S(=O)(=O)Nc2c(C)nn(C)c2C)cc1,4%,i,-15%,u,15%
COc1cccc(NC(=O)COC(=O)c2cc(S(=O)(=O)N3CCOCC3)ccc2C)c1,-4%,i,16µM*,i,-3%
CC(C)Sc1nc2ccc(N3C(=O)C4CCCCC4C3=O)cc2s1 (stereo unspecified),5%,i,u,i,25%
Cc1ccc(NC2=CC(=O)C(=O)c3ccccc32)c(C)c1,9%,u,21µM*,u,-5%
O=C(CSc1nnc(CNc2ccc(F)cc2)o1)N1CCN(C(=O)c2ccco2)CC1,2%,i,-9%,u,2%
O=C(CCl)N=c1sccn1Cc1ccc(Cl)cc1Cl,u,18µM*,u,u,u
Cc1c(N(C)S(=O)(=O)c2ccc(Cl)c(C(=O)N3CCC(C(N)=O)CC3)c2)c(=O)n(-c2ccccc2)n1C,6.5µM*,i,-15%,i,8%
COc1ccc(C(=O)Nc2ccccc2)cc1NC(=O)c1ccc([N+](=O)[O-])cc1,2%,u,-24%,i,2%
N#CCCn1cc(/C=N/NC(N)=S)c(-c2ccc(-c3ccccc3)cc2)n1,u,i,26µM*,i,u
CCN(CC)Cc1ccccn1,-3%,i,4%,i,10%
CC(C)(C)OC(=O)N1CCN(C(=O)c2[nH]cnc2C(=O)Nc2ccc(Cl)cc2)CC1,-2%,i,21µM*,i,12%
Cc1ccc(/C=N/NC(=O)c2cc(-c3cccnc3)nc3ccccc23)cc1,2.6µM*,2.9µM*,-13%,2.9µM*,23µM*
CN=C(Nc1ccc(Cl)cc1)c1cccc(C(F)(F)F)c1,-1%,i,7%,i,-1%
CCC1(CC)CNC(=O)NC1,6%,u,x,i,-27%
O=C(CCn1cccc1)NCc1ccccc1,12%,i,6%,i,-6%
SMILES,SW480 rerep,KB-V1 cytotox,ELG1 DNA repair,KB-3-1 cytotox,MCF10A rerep
COc1cccc(NCc2nnc(SCC(=O)NC3CCS(=O)(=O)C3)n2C2CCCCC2)c1 (stereo unspecified),-30%,u,2%,i,3%
CCOc1ccc(-n2c(C)cc(/C=C3/C(=N)N4C(=NC3=O)SN=C4S(C)(=O)=O)c2C)cc1,13%,i,-2%,i,15µM*
CCOC(=S)SCC(=O)Nc1nccs1,21%,i,4%,i,u
c1cnc(-c2nnc3n2CCCCC3)cn1,u,i,6%,i,1.5µM*
CC(C)Oc1ccc(C(=O)N2CCCc3ccccc32)cc1,2%,i,-3%,i,u
O=C(Nc1nnc(SCC(=O)N2CCCCC2)s1)c1cccs1,-6%,21µM*,u,i,-2%

# Screening results as filed in PubChem BioAssay.
